Measurements: PubChem BioAssay (NCI)
The panel holds about 83,000 compounds, 20% with a hit somewhere; the sample as a whole holds those more often.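 Percent growth is the endpoint: 0 to 100 indicates growth inhibition (40 means 60% inhibition), 0 means no net growth, and negative values indicate cell death.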 Unmarked numbers belong to inactive results. The source made the active and inactive calls. How the source made its calls: active means growth percent below 10; inactive means the rest.

Tests used:
Test in all cases: NCI-60 one-dose screen, 48 h (100 = growth as untreated, 0 = no growth, -100 = all killed)
Details in all cases: 10 µM unless noted
SR leukemia = test system: SR leukemia
RPMI-8226 leukemia = test system: RPMI-8226 leukemia
OVCAR-8 ovarian = test system: OVCAR-8 ovarian
OVCAR-5 ovarian = test system: OVCAR-5 ovarian
OVCAR-4 ovarian = test system: OVCAR-4 ovarian
SK-OV-3 ovarian = test system: SK-OV-3 ovarian
IGROV1 ovarian = test system: IGROV1 ovarian
OVCAR-3 ovarian = test system: OVCAR-3 ovarian
HS 578T breast = test system: HS 578T breast
NCI/ADR-RES ovarian = test system: NCI/ADR-RES ovarian
T-47D breast = test system: T-47D breast
BT-549 breast = test system: BT-549 breast
MDA-MB-435 melanoma = test system: MDA-MB-435 melanoma
SW-620 colon = test system: SW-620 colon
MCF7 breast = test system: MCF7 breast
HCT-116 colon = test system: HCT-116 colon
HCC-2998 colon = test system: HCC-2998 colon
KM12 colon = test system: KM12 colon

Row | Compound | growth (SR leukemia) | growth (RPMI-8226 leukemia) | growth (OVCAR-8 ovarian) | growth (OVCAR-5 ovarian) | growth (OVCAR-4 ovarian) | growth (SK-OV-3 ovarian) | growth (IGROV1 ovarian) | growth (OVCAR-3 ovarian) | growth (HS 578T breast) | growth (NCI/ADR-RES ovarian) | growth (T-47D breast) | growth (BT-549 breast) | growth (MDA-MB-435 melanoma) | growth (SW-620 colon) | growth (MCF7 breast) | growth (HCT-116 colon) | growth (HCC-2998 colon) | growth (KM12 colon)
1 | O=C(Nc1ccccc1O)c1ccc(CNc2ccnc(C(F)(F)F)c2)cc1 | 24.3% | 1.91% (active) | 38.8% | 76.6% | 52.5% | 58.6% | 59.9% | 76.2% | 50% | 18.4% | 32.1% | 47.4% | 45.3% | 72.8% | 50.1% | 42.2% | 99.6% | 62.6%
2 | CNCC[C@H](Oc1cccc2ccccc12)c1cccs1 | 51.9% | 94.7% | 82.1% | 117% | 71.7% | 109% | 84.7% | 86.9% | 67.5% | 83.4% | 99.9% | 94.2% | 88.5% | 106% | 78.1% | 68.8% | 79% | 109%
3 | N[C@@H]1CCC[C@H]1NCCCCN1C(=O)c2cccc3cc([N+](=O)[O-])cc(c23)C1=O | 4.54% (active) | 41.4% | 32.5% | 72.5% | 36.6% | 34% | 25.6% | 45.6% | 64.7% | 73.4% | 38.1% | 69.7% | 43.4% | 23.8% | 17.2% | 11.3% | 48% | 33.1%
4 | CCN(CC)CCOc1ccc(Nc2ncc3cc(-c4c(Cl)cccc4Cl)c(=O)n(CCOC)c3n2)cc1 | -30.8% (active) | 2.23% (active) | 9.23% (active) | 2.15% (active) | 35.3% | 2.93% (active) | -21.9% (active) | -22% (active) | 8.49% (active) | 6.66% (active) | 29.4% | -15.1% (active) | 1.33% (active) | 7.96% (active) | 17.2% | -40.6% (active) | 9.52% (active) | 15.9%
5 | CCN(CC)CCn1c2ccc(OC)cc2c2sc3cc(O)ccc3c(=O)c21 | 2.99% (active) | 21.2% | 30.7% | 91% | 50.7% | 52.3% | 26.3% | 38.3% | 60% | 27.6% | 62.5% | 62.7% | 48.8% | 13.3% | 9.43% (active) | 14.2% | 28.2% | 24.6%
6 | CS(=O)(=O)Nc1cc(-c2ccc3ncnc(Nc4ccc5c(cnn5Cc5ccccc5F)c4)c3c2)cnc1Cl | 35.4% | 5.17% (active) | 69.7% | 37.9% | 63.4% | 29.9% | -15.8% (active) | 13.1% | 7.95% (active) | 92.2% | -4.36% (active) | 14.6% | 43.6% | 46.8% | 13.9% | 60.4% | 59.3% | 71.5%
7 | COc1cc2c(cc1-c1c(C)noc1C)ncc1nc(CN3CCOCC3)n([C@H](C)COC(F)F)c12 | 33.7% | 10.1% | 46.1% | 68.2% | 35.9% | 7.42% (active) | 36.2% | 23.1% | 30% | 40.8% | 13% | 55.5% | 35.8% | 62.9% | 13.2% | 41.3% | 32% | 34.9%
8 | CCN1CCN(CCNc2nccc(-c3c(-c4ccc(F)c(O)c4)nc4occn34)n2)S1(=O)=O | 29.5% | -22.7% (active) | 11.7% | 102% | 19.8% | 54% | 44.2% | 39.4% | 42.6% | 12.3% | -1.77% (active) | 21.2% | 10.1% | 44.1% | 17.7% | 16.3% | 57.3% | 13.7%
9 | O=C(NCCCCO)c1cncnc1Nc1ccc2c(ccn2Cc2cccc(F)c2)c1 | 93.4% | 95.3% | 101% | 86.3% | 100% | 89.8% | 88.1% | 98.5% | 94.1% | 91.3% | 83.3% | 88.6% | 92.1% | 105% | 96.8% | 91.5% | 93.4% | 97.4%
10 | COc1cc(/C=C2\C(=O)N(CCCOc3cc(O)c4c(=O)cc(-c5ccccc5)oc4c3)c3ccccc32)cc(OC)c1O | 31.9% | 86.7% | 84.7% | 110% | 83.6% | 91.6% | 77.2% | 44.5% | 70.4% | 64% | 44.6% | 49.7% | -35.1% (active) | 38.4% | 48.9% | 63.7% | 82.9% | 62.2%
11 | COc1cc(/C=C/c2cn[nH]c2-c2ccc(C)cc2)cc(OC)c1OC | 12.3% | 25.8% | 32.8% | 85% | 78.5% | 16.2% | 51.9% | 15.5% | 39.9% | 16.7% | 22.2% | 32.9% | -16.2% (active) | 19.7% | 13.1% | 11.7% | 78.8% | 29.9%
12 | COc1cc([C@@H](CCO)C[C@H](C)c2ccc3ccccc3c2)cc(OC)c1OC | 24.5% | 22.6% | 43.5% | 70.2% | 55.8% | 33.8% | 51.2% | 8.71% (active) | 22.2% | 16.5% | 45.3% | 26% | 2.44% (active) | 18.9% | 18.8% | 18.7% | 56.1% | 26.3%
